FUS suppressor – qHTS for Suppressors of FUS Proteinopathy: Primary screen using FUS-linked yeast assay | AID 1347120, 2019 | 390,000 tested, 0.24% active | Potency, µM (doses to about 76.6 µM), most hits filed as activators | S. cerevisiae FUS-expressing, growth rescue, OD600, 24 h; note: nearly all actives have a fitted effect of over 55% in size
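Restored growth of FUS-toxic S. cerevisiae, read as 600 nm absorbance after 24 h at 30C in galactose medium (starting OD 0.005). Controls CP55940 and DMSO.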
aSyn rescue – qHTS of alpha-syn Inhibitors | Yeast expressing alpha-synuclein, growth rescue, BacTiter-Glo, 24 h | Potency, µM (titrated, usually from 46.1 µM), usual class: activators | 370,000 tested, 0.14% active | AID 652106, 2013; note: nearly all actives have a fitted effect of over 65% in size
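Rescue of yeast growth: cells expressing toxic alpha-synuclein, induced in galactose at OD600 0.02, incubated with compound 24 h at 30 C. ATP luminescence quantified growth; inhibitors of toxicity appear as activators.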
TDP-43 yeast inh – qHTS of TDP-43 Inhibitors; 410,000 tested, 1.8% active; TDP-43 expressing yeast growth rescue, BacTiter-Glo, 24 h; Potency, µM (titrated, usually from 46.1 µM), actives largely listed as activators; AID 652104, 2013; note: nearly all actives have a fitted effect of over 50% in size
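Growth rescue of TDP-43-toxic yeast measured as ATP luminescence (BacTiter-Glo). Cells grown to mid-log in raffinose, induced in galactose at OD600=0.02, exposed to compound 24 hr at 30 deg C.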
Abeta yeast res – qHTS for compounds that reverse cellular toxicity of Amyloid beta (A-beta) peptide in yeast: Primary Screen; yeast expressing A-beta42, growth rescue, OD600, 48 h; response scale: 0% DMSO, 100% iron-clioquinol control; Potency, µM (series often up to 46.1 µM), most hits filed as activators; 410,000 tested, 0.063% active; AID 1347071, 2019; note: nearly all actives have a fitted effect of over 55% in size
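Yeast growth medium received pinned compounds, then yeast cells expressing toxic A-beta were added; plates incubated at 30 C for 48 hr. Growth read as absorbance at 600 nm, normalized to DMSO and equimolar FeCl3 plus clioquinol controls.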
Each line names hits and unclear results; the compound was inactive in the other large screens; ! = a repeat was not active. Compounds with a hit are over-represented: about 2.1% of the library has one in this group of screens. Calls come from the whole dose curve; as a rule, active = well fitted curve in the direction sought with a large enough effect; inconclusive = small, poorly fitted or top-dose-only effect, or another doubt; inactive = no such curve, though single readings can be large; an effect the other way counts as inactive or inconclusive.

O=C(CSc1ccc(Cl)cc1)N1CCC(c2nc3ccccc3s2)CC1	aSyn rescue inconclusive, TDP-43 yeast inh 25µM
COC1=C(OC)C(=O)C(Sc2ccc3ccccc3c2)=CC1=O	aSyn rescue 14.1µM, TDP-43 yeast inh inconclusive (no result: FUS suppressor)
CCC1C/C(=C\c2cc(OC)c(OC)cc2OC)C(=O)/C(=C/c2cc(OC)c(OC)cc2OC)C1 (configuration not stated)	FUS suppressor inconclusive
COc1ccc(Cl)cc1NC(=O)CN(c1cccc(C)c1C)S(=O)(=O)c1ccccc1	FUS suppressor 22µM (no result: aSyn rescue)
COc1ccc(-n2nc3c(N4CCC(C(=O)NCc5cccc(F)c5)CC4)nnc(C)c3c2C)cc1	none (no result: aSyn rescue)
C/C=C/C=C/C(=O)OC(C)C(=O)Nc1cc([N+](=O)[O-])ccc1OC (configuration not stated)	TDP-43 yeast inh 13µM
c1ccc(-c2nnc(CN3CCN(c4ccccn4)CC3)o2)cc1	TDP-43 yeast inh inconclusive (no result: aSyn rescue)
CC(=O)O/N=C1\C(=O)N(Cc2ccc(C)cc2)c2ccccc21	none
CC(C)c1nn2c(=O)cc(COC(=O)c3ccc(NC(=O)c4ccccc4Cl)cc3)nc2s1	TDP-43 yeast inh inconclusive (no result: aSyn rescue)
C=Cc1ccc(Cn2c(C)c(C(=O)NCc3ccc4c(c3)OCO4)sc2=O)cc1	TDP-43 yeast inh 22µM, Abeta yeast res inconclusive
O=C(OCc1cn(Cc2ccccc2Cl)nn1)N1CCOCC1	none (no result: aSyn rescue, TDP-43 yeast inh, Abeta yeast res)
CC(=O)c1cccc(NC(=O)Nc2sc3nc4n(c(=O)c3c2C)CCC(C)CC4)c1 (configuration not stated)	none (no result: aSyn rescue)
O=C(C[n+]1cc(Br)cc(Br)c1)c1ccc2c(c1)CCCC2	none (no result: FUS suppressor, TDP-43 yeast inh, Abeta yeast res)
O=C(/C=C/c1ccccc1)Nc1cccnc1Cl	TDP-43 yeast inh 7.9µM
CSc1nnc2c3cc(F)ccc3n(C)c2n1	aSyn rescue 2.82µM, TDP-43 yeast inh 6.31µM
CCCCC(C)Sc1nc2c([nH]1)c(=S)n(C)c(=O)n2C (configuration not stated)	TDP-43 yeast inh inconclusive (no result: FUS suppressor)
COc1ccc(C(CC(=O)NCc2ccc(Cl)cc2)N2Cc3ccccc3C2=O)cc1OC (configuration not stated)	none (no result: aSyn rescue)
CCCCCCC1CCC(C(=O)NC(C(=O)O)C(C)C)CC1 (configuration not stated)	TDP-43 yeast inh 20µM (no result: aSyn rescue)
O=C(CSc1ccc(-c2cccs2)nn1)N1CCCCC1	TDP-43 yeast inh 22.4µM (no result: FUS suppressor)
COC(=O)c1sccc1S(=O)(=O)N1CCN(c2cccc(C)c2C)CC1	TDP-43 yeast inh inconclusive (no result: aSyn rescue)
COc1ccc(-c2cc(C(F)(F)F)nc(NCc3ccccc3)n2)cc1	none (no result: aSyn rescue)
Cc1onc(-c2ccccc2)c1C(=O)OCC(=O)Nc1ccc(OC(F)(F)F)cc1	TDP-43 yeast inh 15.8µM
Cc1cccc(NC(=O)c2nc(S(C)(=O)=O)ncc2Cl)c1	TDP-43 yeast inh 20µM (no result: aSyn rescue)
O=C(NNC(=O)c1ccccc1F)c1ccc(-c2ccccc2Cl)o1	TDP-43 yeast inh 22.4µM
COC(=O)CCS(=O)(=O)c1nc(-c2ccccc2)cc(C(F)(F)F)n1	TDP-43 yeast inh inconclusive
CCCSCCCNC(=O)C1CCN(c2nn3cc(-c4ccc(F)cc4)nc3s2)CC1	none (no result: aSyn rescue)
CCN(c1cccc(C)c1)S(=O)(=O)c1ccc2[nH]cc(C(=O)NCCCOC)c(=O)c2c1	none (no result: aSyn rescue)
COc1cc2c(cc1OC)CN(C(=O)Nc1ccccc1Cl)CC2	TDP-43 yeast inh 11µM
Cc1ccc(-n2c(=O)c3c(c4cc(C)ccc4n3C)n(CC(=O)Nc3cc(C)cc(C)c3)c2=O)cc1	none (no result: aSyn rescue)
Cc1onc(-c2ccccc2)c1C(=O)N/N=C/C(Br)=C/c1ccccc1	aSyn rescue inconclusive, TDP-43 yeast inh 18µM (no result: FUS suppressor)
CCCCc1nc2ccccc2n2c(-c3ccc(C)cc3)c3c(=O)n(C)c(=O)n(C)c3c12	TDP-43 yeast inh inconclusive (no result: aSyn rescue)
CC(=O)c1ccc(NC(=O)c2c(C)nn(-c3ccccc3)c2Cl)cc1	TDP-43 yeast inh 11µM
O=C(COCc1cc(-c2ccc3c(c2)OCO3)on1)N1CCN(c2cccc(C(F)(F)F)c2)CC1	TDP-43 yeast inh 35µM!
CN(/N=C/c1ccc(O)cc1O)c1ncc(C(F)(F)F)cc1Cl	TDP-43 yeast inh 35µM, Abeta yeast res inconclusive
O=C(Nc1ccccc1-c1ccccc1)c1ccc(Br)o1	TDP-43 yeast inh 22.4µM
CC(C)CN(CC(C)C)c1nc(-c2ccc(Cl)cc2)nc2ccccc12	TDP-43 yeast inh 35.5µM
Cc1nc2ccc(C(=O)Nc3ccccc3Cl)cc2s1	TDP-43 yeast inh 11µM
O=[N+]([O-])c1ccc(/C=N/Nc2nc(-c3ccccc3)c3cc(Br)ccc3n2)o1	TDP-43 yeast inh 11µM
COc1ccc(CNC(=O)c2cc(C3CC3)nc3c2cnn3C(C)C)cc1OC	none
C[C@]12CC[C@H](O)CC1=CCC1C2CC[C@@]2(C)C1CC[C@@H]2NCc1ccccc1 (some centres not stated)	TDP-43 yeast inh 1.12µM
Cc1cccc(-c2nc3c4ccccc4n(Cc4cccc(Cl)c4)c(=O)n3n2)c1	none (no result: aSyn rescue)
Cc1ccc(-c2cnc(NCc3c(F)cccc3Cl)n2C)cc1	none (no result: aSyn rescue)
C1=C(c2cn(-c3nc4ccccc4s3)nn2)CCCC1	none
COc1ccc(S(=O)(=O)N(C)C[C@H]2Oc3ccc(NS(=O)(=O)c4ccccc4)cc3C(=O)N([C@H](C)CO)C[C@@H]2C)cc1	FUS suppressor 18µM
Clc1ccc(CN2CCN(N=Cc3cccc(OCc4ccccc4)c3)CC2)cc1	none (no result: aSyn rescue, TDP-43 yeast inh, Abeta yeast res)
CCOC(=O)c1c(C)oc2nc(C)nc(NCC3CCN(Cc4ccccc4C)CC3)c12	none (no result: aSyn rescue)
Cc1cccc(NC(c2nnc(-c3ccccc3)o2)c2ccc(F)cc2Cl)c1C (configuration not stated)	none (no result: aSyn rescue)
Cn1cnnc1SC/C(O)=C(\C#N)c1nc2ccccc2[nH]1	none
CCOC(=O)c1c(C)[nH]c(CCC(=O)Nc2cc(Cl)ccc2OC)c1C	TDP-43 yeast inh inconclusive (no result: aSyn rescue)
O=C(COC(=O)c1ccc2ncsc2c1)NCc1ccccc1Cl	TDP-43 yeast inh 20µM
COc1ccc(N(CC(=O)Nc2ccc(Cl)cc2C)S(=O)(=O)c2ccccc2)c(OC)c1	FUS suppressor inconclusive (no result: aSyn rescue)
Cc1ccc(Cl)cc1Nc1nc(-c2cccnc2)cs1	TDP-43 yeast inh 12.6µM
O=C(CCC1N=C2c3ccccc3N=C(SCc3cccc(F)c3)N2C1=O)NCc1cccs1 (configuration not stated)	TDP-43 yeast inh inconclusive (no result: aSyn rescue)
CCOC(=O)c1ccc2[nH]c3c(c2c1)CCCC3	TDP-43 yeast inh 25µM
CCOC(=O)c1cc(C)n(Cc2cccc(OC)c2OC)c1C	TDP-43 yeast inh 20µM
O=C1CCc2cc(NS(=O)(=O)c3ccc(Br)cc3)cc3c2N1CC3	aSyn rescue 3.2µM
COc1ccc2nc(N3C(=O)CC(C(C)c4ccccc4)C3=O)sc2c1 (configuration not stated)	TDP-43 yeast inh 11.2µM (no result: FUS suppressor)
CSc1ccc(S(=O)(=O)NCc2ccccc2C)cc1	TDP-43 yeast inh 14µM
O=S(=O)(/N=C(/NS(=O)(=O)c1ccccc1)c1ccccc1)c1ccccc1	none
Cc1nc(C)c(-c2ccc(SCc3cccc(F)c3)nn2)s1	TDP-43 yeast inh 20µM
COc1ccc(OC)c(C(=O)c2ccc([N+](=O)[O-])cc2)c1	none
COc1ccc(CN2C(=O)NC3(CCCc4ccccc43)C2=O)cc1F (configuration not stated)	TDP-43 yeast inh 11µM

Screening data: PubChem, National Center for Advancing Translational Sciences (NCATS)
